This is an account of results in PubChem BioAssay (NCATS).

Structures are written as SMILES. Unmarked numbers belong to inactive results. Results filed as inconclusive are left out. Activity calls are given as the source filed them. The call rests on the fitted dose curve; in most records, active means well fitted curve in the direction sought with a large enough effect; inconclusive means small, poorly fitted or top-dose-only effect, or another doubt; inactive means no such curve, though single readings can be large; an effect the other way counts as inactive or inconclusive. Peptide text beside a SMILES is read from it. * marks the point of attachment. Octanoyl = CCCCCCCC(=O)*

Assay [1] can be described thus: OV-KATE Cancer Cell Toxicity qHTS against the NCATS CANVASS Library (AID 1347345). Further: potency means the concentration at half of the fitted maximal effect. The procedure, abridged:
(§1)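 Following a 4 h pre-incubation of 1000 seeded cells, compounds were pinned in an 11-pnt dilution series and left for 72 h; viability then came from CellTiter-Glo.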

Assay [2] is described as follows: U-118MG Cancer Cell Toxicity qHTS against the NCATS CANVASS Library (AID 1347351). The method, boiled down:
as §1

Assay [3] is described as follows: COV-362 Cancer Cell Toxicity qHTS against the NCATS CANVASS Library (AID 1347352). Further: potency means the concentration at half of the fitted maximal effect. The procedure, abridged: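 Toxicity was measured as CellTiter-Glo luminescence after 72 h exposure to an 11-point compound series. Compound was added to 1000 cells/well 4 h after seeding.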
Background: In qHTS, concentration-response curves come from the screen itself.

Assay [4] can be described thus: HPAF-II 24hr Apoptosis Induction qHTS against the NCATS CANVASS Library (AID 1347356). The procedure, abridged: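 Caspase-Glo 3/7 luminescence, read after 15 min room-temperature development, measures apoptosis in HPAF-II cells treated 24 h at 37 degrees C with an 11-point concentration series; 500 cells/well; doxorubicin control.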
Assay [5] can be described thus: HPAF-II 12hr Apoptosis Induction qHTS against the NCATS CANVASS Library (AID 1347358). The procedure, abridged:
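Caspase-3/7 activation by DEVD-substrate luminescence (Caspase-Glo 3/7, 15 min, room temperature) after a 12-hour compound exposure in 11 concentrations, of HPAF-II pancreatic cells seeded at 500/well in DMEM with 10% FBS.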

Assay [6] can be described thus: HEK293 24hr Apoptosis Induction qHTS against the NCATS CANVASS Library (AID 1347359). The procedure, abridged: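 HEK293 cells, 500 per well, exposed to an 11-point compound series for 24 hours at 37 degrees C. Caspase 3/7 activity read by Caspase-Glo luminescence (DEVD substrate) after 15 min at room temperature.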
A short description of assay [7]: HPAF-II 18hr Apoptosis Induction qHTS against the NCATS CANVASS Library (AID 1347360). The procedure, abridged: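 Caspase-Glo 3/7 luminescence (DEVD substrate) after 15 min RT; HPAF-II, 500 cells/well, 18 h compound exposure at 37 degrees C, qHTS series; doxorubicin control 0.1nM - 4uM.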
Assay [8] can be described thus: HEK293 12hr Apoptosis Induction qHTS against the NCATS CANVASS Library (AID 1347361). The procedure, abridged:
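500 HEK293 cells/well; cpds pin-transferred, 11-pt conc series; 12 h, 37 degrees C/5% CO2; Caspase-Glo 3/7 added, 15 min RT dark; luminescence.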

In assay [9] the target is Luciferin 4-monooxygenase (Photinus pyralis) (UniProt P08659). Briefly: Firefly luciferase counterscreen qHTS: Assay Interference Panel against the NCATS CANVASS Library (AID 1347363). Further: potency means the concentration at half of the fitted maximal effect. The method, boiled down:
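Purified P. pyralis luciferase (0.04 ug/mL, 4x reagent) added to Tris-acetate buffer with 0.013 mM D-luciferin, 0.013 mM ATP and 13.3 mM Mg-acetate; compounds preincubated 15 min, then luminescence read after 5 min, RT.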
For orientation: A counterscreen serves to expose hits that act by an unwanted route or on another target.

Assay [10] can be described thus: KB-3-1 Cancer Cell Toxicity qHTS against the NCATS CANVASS Library (AID 1347366). Further: nearly all actives have a fitted effect of over 75% in size. Further: potency means the concentration at half of the fitted maximal effect. The method, boiled down:
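500 KB-3-1 cells/well; compounds pin-transferred, 11-pnt series; 72 hr, 37C/5% CO2; CellTiter-Glo, 10 min RT; luminescence read-out.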

Assay [11] can be described thus: qHTS for ATAD5 Agonist screened against the NCATS CANVASS Library (AID 1347367). Further: potency means the concentration at half of the fitted maximal effect. The procedure, abridged: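 Luminescence read-out: ATAD5-driven luciferase in stably transfected HEK 293T cells, which rises post-transcriptionally with DNA damage. Cells were exposed 16hr at 37C to test compound; a CellTiter-Fluor fluorescence read (1hr) measured viability first.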
The nature of assay [12]: MCF7 Cancer Cell Toxicity qHTS against the NCATS CANVASS Library (AID 1347369). The method, boiled down: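 Luminescent ATP signal (CellTiterGlo) served as the cytotoxicity read-out after MCF7 breast cancer cells had been incubated 72 hr at 37C with natural products in an 11-point titration.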
Assay [13] in a line: J3T Cancer Cell Toxicity qHTS against the NCATS CANVASS Library (AID 1347371). Further: potency means the concentration at half of the fitted maximal effect. The procedure, abridged: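 Cytotoxicity read as CellTiterGlo ATP luminescence after 72 h incubation (37C, 5% CO2) of J3T canine glioma cells (500/well) with an 11-point compound series.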
Assay [14] deals with Nuclear receptor subfamily 1 group I member 3 (Homo sapiens) (UniProt Q14994). The assay is described as follows: qHTS for Constitutive Androstane Receptor (CAR) Antagonist screened against the NCATS CANVASS Library (AID 1347372). Further: potency means the concentration at half of the fitted maximal effect. The procedure, abridged: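 Luminescence readout (ONE-Glo, 30 min RT) of CYP2B6-2.2kb reporter in HepG2-hCAR cells after 24hr, 37C treatment with compound against 50 nM CITCO; CellTiter-Fluor viability read beforehand.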

Assay [15] has the same target. Briefly: qHTS for Constitutive Androstane Receptor (CAR) Agonist screened against the NCATS CANVASS Library (AID 1347373).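 Further: every well also contained 1.5 µM PK11195 alongside the test compound.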 The procedure, abridged: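 Agonist mode with 1.5uM PK11195 present: compounds for 24hr on HepG2-hCAR-CYP2B6 cells. CellTiter-Fluor fluorescence (ex 405, em 540 nm) gives viability; ONE-Glo luminescence reports CAR activation.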
A short description of assay [16]: 10-beta competent E. coli microbial cell viability qHTS against the NCATS CANVASS Library (AID 1347376). Further: series mostly up to about 46 µM. The procedure, abridged:
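Read-out: BacTiter-Glo ATP luminescence, taken 20 min after reagent addition. Beforehand, 10-beta competent E. coli at 0.2 OD had been incubated overnight at 37C with compounds at 11 concentrations.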

Assay [17] is described as follows: qHTS for H2AX Agonists against the NCATS CANVASS Library (AID 1347378). The procedure, abridged:
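TR-FRET readout (ex 320 nm, em 665/620 nm ratio) of phospho-H2AX (S139) in CHO-K1 lysates. Cells treated 3 hr at 37C with compound titration, 0.76% DMSO; lysis 30 min, antibody detection 24 hr at RT.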

Assay [18] in a line: qHTS for Inflammasome Signaling Inhibitors: IL-1-beta AlphaLISA screen against the NCATS CANVASS Library (AID 1347379).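 Further: human THP-1 cells primed with LPS then triggered with ATP.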 The procedure, abridged:
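Secreted IL-1B from human THP-1 cells quantified by AlphaLISA 16 hr after compound addition (final up to 57.5 uM). A 1 hr compound pretreatment preceded inflammasome activation with 250 ng/mL LPS plus 1.25 mM ATP (final).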

The nature of assay [19]: Inflammasome Signaling qHTS Counterscreen: IL-1-beta AlphaLISA counterscreen against the NCATS CANVASS Library (AID 1347381).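 Further: cell-free check with purified IL-1β in medium and no THP-1 cells; series mostly up to about 57 µM.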 The method, boiled down:
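Purified IL-1-beta (4 pg/well) + compound, 11-pt conc. series; acceptor beads 6 ug/mL + biotin-Ab 0.6 nM final, 1 h RT; SA-donor 24 ug/ml final, 30 min dark RT; read ex 680/em 615.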

Assay [20] in a line: Viability qHTS for inhibitors of the SERCaMP assay screened against the NCATS CANVASS Library (AID 1347400). Further: nearly all actives have a fitted effect of over 70% in size. Further: potency means the concentration at half of the fitted maximal effect. The method, boiled down: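 CellTiter-Glo luminescence measured cytotoxicity after 48 h at 37C of compound treatment (11-point series). Cells were SH-SY5Y-GLuc SERCaMP MJH297 derivatives, seeded at 1000 per well 4 h beforehand.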

Chain of Nuclear receptor subfamily 1 group I member 3 (Homo sapiens) (Q14994 whole entry, looked up): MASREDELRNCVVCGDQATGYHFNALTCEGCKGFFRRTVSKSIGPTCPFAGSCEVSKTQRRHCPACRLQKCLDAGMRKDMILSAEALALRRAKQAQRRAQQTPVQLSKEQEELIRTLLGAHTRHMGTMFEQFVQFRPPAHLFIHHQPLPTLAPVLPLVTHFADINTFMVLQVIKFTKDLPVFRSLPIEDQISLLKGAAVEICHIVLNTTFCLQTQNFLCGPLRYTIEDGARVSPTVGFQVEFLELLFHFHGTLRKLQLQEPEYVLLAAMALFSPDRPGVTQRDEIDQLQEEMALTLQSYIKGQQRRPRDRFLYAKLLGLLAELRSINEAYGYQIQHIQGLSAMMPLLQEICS
Chain of Luciferin 4-monooxygenase (Photinus pyralis) (P08659 whole entry, looked up): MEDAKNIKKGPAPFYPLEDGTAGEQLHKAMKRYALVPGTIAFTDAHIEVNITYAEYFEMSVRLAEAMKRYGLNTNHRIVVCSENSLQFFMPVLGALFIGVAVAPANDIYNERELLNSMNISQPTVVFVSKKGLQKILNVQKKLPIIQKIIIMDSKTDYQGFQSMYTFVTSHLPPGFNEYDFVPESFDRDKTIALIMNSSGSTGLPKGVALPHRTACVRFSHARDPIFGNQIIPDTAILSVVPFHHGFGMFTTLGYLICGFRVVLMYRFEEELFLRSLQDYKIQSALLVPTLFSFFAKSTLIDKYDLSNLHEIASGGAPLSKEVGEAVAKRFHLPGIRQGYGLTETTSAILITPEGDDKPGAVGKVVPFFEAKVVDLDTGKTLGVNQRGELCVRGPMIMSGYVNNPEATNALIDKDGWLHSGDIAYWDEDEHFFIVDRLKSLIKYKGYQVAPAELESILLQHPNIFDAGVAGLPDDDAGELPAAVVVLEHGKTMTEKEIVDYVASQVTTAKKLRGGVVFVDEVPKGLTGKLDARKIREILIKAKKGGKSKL

Consider `C=C1C[C@@]23C=CC(=O)[C@@](C)(CCC(=O)Nc4c(O)ccc(C(=O)O)c4O)C2C[C@@H]1CC3O` (stereo not given in full), for which the Potency result in assay [1], in assay [2], in [3], in assay [5], in [6] and in [7] was “inactive” each time. Besides, the Potency result in [8], in assay [9], in [10], in assay [11], in assay [12] and in [13] was “inactive” throughout. For the same molecule, the Potency entry in assay [14], in assay [17], in [18] and in [20] was “inactive” in each case. For the same molecule, the call in assay [4], in [15], in [16] and in [19] was inactive.
As for `C[C@@H]1O[C@@H](O[C@@H]2[C@@H](O)[C@H](O[C@@H]3[C@@H](O)[C@@H](O)C(O[C@H]4[C@H](OC(=O)[C@]56CCC(C)(C)C[C@H]5C5=CCC7[C@@]8(C)C[C@H](O)[C@H](O[C@@H]9C[C@H](CO)[C@@H](O)[C@H](O)[C@H]9O)[C@@](C)(CO)C8[C@H](O)C[C@@]7(C)[C@]5(C)CC6)OC[C@H](O)[C@@H]4O)O[C@H]3C)OC[C@H]2O)[C@H](O)[C@H](O)[C@H]1O` (stereo not given in full), the Potency result in assay [1], in [2], in assay [3], in assay [5], in [6] and in [7] was “inactive” each time. The Potency entry in assay [8], in assay [9], in assay [10], in [11], in assay [12] and in assay [13] was “inactive” in each case. In addition, the Potency entry in assay [14], in assay [17], in [18] and in assay [20] was “inactive” each time. Also, the result in assay [4], in assay [15], in [16] and in assay [19] was inactive.
Consider `COc1ccc(/C=C2\COc3cc(O)ccc3C2=O)cc1`, for which the Potency result in assay [1], in assay [3], in assay [5], in [6], in assay [7] and in assay [8] was “inactive” in each case. For the same molecule, the Potency result in [10], in assay [11], in assay [12], in assay [13], in assay [14] and in assay [17] was “inactive” in each case. In addition, the result in [4], in assay [16] and in [19] was inactive. Also, in assay [9], the Potency was 0.485 µM (active).
Regarding `C[C@@H](O)[C@H]1OC(=O)C=C2[C@]3(C)[C@H]4[C@H](OC(=O)[C@@]4(C)[C@@H](O)[C@H]4O[C@H]43)[C@H]3O[C@@]231`, the Potency in [1] is 3.34 µM (active); in [3] it was 1.88 µM (active); in assay [10], 1.48 µM (active); in assay [11], 0.524 µM (active); in assay [13], 3.32 µM (active); in assay [14] it was 5.24 µM (active). Further, the Potency in [18] was 12.2 µM (active); in assay [20], 7.6 µM (active). Besides, the molecule was classed as inactive in [4], in assay [15], in [16] and in assay [19]. Also, the Potency result in assay [5], in [6], in assay [7], in assay [8] and in [9] was “inactive” in each case.
Regarding `CCCCCCCC(=O)N[C@@H](CC(C)C)C(=O)N[C@H](C=O)CCC(=O)O` (Octanoyl-Leu-Glu-aldehyde), the Potency result in [1], in assay [2], in assay [3], in assay [5], in assay [6] and in [7] was “inactive” each time. Besides, the Potency entry in assay [8], in assay [9], in [10], in assay [11], in assay [12] and in assay [13] was “inactive” in each case. The Potency entry in assay [14], in assay [17], in [18] and in assay [20] was “inactive” each time. For the same molecule, the result in assay [4], in assay [15], in assay [16] and in assay [19] was inactive.
Turning to `Oc1ccc([C@H]2Oc3ccc(/C=C/c4cc(O)cc(O)c4)cc3C2c2cc(O)cc(O)c2)cc1` (stereo not given in full), the Potency result in assay [1], in assay [2], in assay [3], in assay [5], in assay [6] and in [7] was “inactive” each time. In addition, the Potency result in [8], in assay [9], in assay [10], in [11], in assay [12] and in assay [13] was “inactive” each time. For the same molecule, the Potency result in assay [14], in assay [17] and in assay [20] was “inactive” in each case. Besides, the call in assay [4], in assay [15], in [16] and in assay [19] was inactive.
As for `O=C1CC(c2cc(O)cc(O)c2)Oc2cc(O)ccc21` (stereo not given), the Potency result in assay [1], in assay [2], in [3], in assay [5], in assay [6] and in assay [7] was “inactive” throughout. The Potency entry in [8], in assay [9], in assay [10], in [11], in [12] and in assay [13] was “inactive” throughout. The Potency entry in assay [14] and in assay [18] was “inactive” in each case. Further, the call in assay [4], in [15], in assay [16] and in assay [19] was inactive.
